We go through eight compounds from PubChem BioAssay (NCI).

About 83,000 compounds went through this panel and 20% of them were active in at least one assay; those are over-represented in the sample as a whole.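 Results are percent growth after 48 hours of single-concentration exposure. 100 means growth as in untreated cells, lower positive values show inhibition; negative values down to -100 show cell death.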 A number with no mark means an inactive call. Activity calls are given as the source filed them. How the source made its calls: active means growth percent below 10; inactive means the rest.

Holding throughout (assay): NCI-60 one-dose screen, 48 h (100 = growth as untreated, 0 = no growth, -100 = all killed)
Details in all cases: 10 µM unless noted

Assay [1] has as its system NCI-H23 lung.
The test system of assay [2] is NCI-H226 lung.
Assay [3] deals with NCI-H322M lung.
Assay [4] deals with HOP-62 NSCLC.
The test system of assay [5] is HOP-92 NSCLC.
The test system of assay [6] is NCI-H522 lung.
Assay [7] relates to A549/ATCC NSCLC.
The test system of assay [8] is 786-0 renal.
Assay [9] has as its system COLO 205 colon.
For assay [10], the system named is K-562 leukemia.
Assay [11] relates to MALME-3M melanoma.
Assay [12] has as its system MDA-MB-231 breast.
For assay [13], the system named is RXF 393 renal.
Assay [14] deals with SF-268 CNS.
The subject of assay [15] is SF-295 CNS.
The subject of assay [16] is SF-539 CNS.
Assay [17] concerns UACC-257 melanoma.
Assay [18] relates to M14 melanoma.
Assay [19] deals with DU-145 prostate.
Assay [20] has as its system NCI-H460 lung.

Consider `CCCCCCCC/C=C/CCCCCCCC1=NC(C)(C)CN1C(C)(C)CO`, for which the growth in assay [1] is 44.7%; in assay [2], 86.2%; in assay [3] it was 58.5%; in assay [4], 30.6%; in [5] it was 20.3%; in [6] it was 13%. The growth in [7] is 30.8%; in assay [8] it was 60.3%; in [9] it was -86.3% (active); in assay [10], -58.6% (active); in [11] it was -12.9% (active); in assay [12], 17.5%. In addition, the growth was 13.1% in assay [13]; 53.6% in assay [14]; 86.9% in [15]; 77.1% in [16]; -28.5% (active) in assay [17]; -84.7% (active) in assay [18].

For the compound `COC(=O)c1cc(=O)nc(N/N=C/c2ccco2)s1`, the growth in assay [1] is 106%; in [2] it was 97.8%; in assay [3], 96.2%; in assay [4], 103%; in assay [5] it was 85.7%; in [6], 103%. The growth was 107% in assay [7]; 114% in assay [8]; 116% in assay [9]; 112% in assay [19]; 101% in [10]; 108% in [11]. Besides, the growth was 117% in assay [12]; 102% in assay [13]; 106% in [14]; 108% in [16]; 117% in assay [17]; 121% in assay [18].

Regarding `CNC(=S)NNC(=O)C1CC1`, the growth in assay [1] was 97.9%; in assay [2], 109%; in [4], 106%; in [20], 115%; in assay [5], 96%; in assay [6], 108%. Besides, the growth in [7] was 99.2%; in assay [8], 97.2%; in assay [9], 113%; in assay [19], 118%; in assay [10], 92.9%; in [11], 111%. In addition, the growth is 114% in assay [12]; 117% in assay [13]; 109% in [14]; 115% in assay [15]; 104% in assay [16]; 102% in [17]. In assay [18], the growth is 99.9%.

On to `COc1ccc2c(c1)[nH]c(=O)c1c3cc(C)c(C)cc3cn21`, for which the growth was 51.4% in assay [1]; 37% in assay [2]; -27.8% (active) in assay [4]; -41.7% (active) in [5]; -55.8% (active) in [6]; -4.9% (active) in assay [7]. Also, the growth in assay [8] is 30.9%; in [9], -48% (active); in assay [19], -68% (active); in assay [10], 35.9%; in assay [11] it was 15.6%; in assay [12], -35.7% (active). In addition, the growth in assay [13] was -48.6% (active); in [14], -3.98% (active); in assay [15], -51.7% (active); in [16], 8.86% (active); in assay [17] it was 66.8%; in assay [18], -33.5% (active).

With `N/C(=N\S(=O)(=O)c1ccccc1)Nc1nc2ccccc2s1`, the growth in assay [1] is 87.9%; in [2], 76.7%; in [4], 86.3%; in assay [20] it was 107%; in assay [5], 76.2%; in assay [6], 73.2%. In addition, the growth in assay [7] was 95.9%; in assay [8], 95.4%; in [9], 96.4%; in assay [19] it was 111%; in assay [10], 84.9%; in [11], 105%. Also, the growth in assay [12] was 92.3%; in assay [13] it was 99.4%; in assay [14] it was 92.2%; in assay [15], 92.7%; in [16] it was 91.2%; in [17], 92.6%. In assay [18], the growth is 101%.

`Cc1ccc(S(=O)(=O)NCCCNc2cc(-c3cn(C(C)(C)C)nc3-c3cccc(O)c3)ccn2)cc1`: the growth was 77% in assay [1]; 54.6% in assay [2]; 85.1% in assay [4]; 29.9% in [20]; 71% in [5]; 53% in [6]. The growth in [7] was 59.6%; in assay [8], 56.6%; in assay [9] it was 8.53% (active); in assay [19], 76.1%; in assay [10], 11.8%; in assay [11], 61.9%. Moreover, the growth was 62.5% in assay [12]; 60.2% in assay [13]; 54.8% in [14]; 51.7% in [15]; 49.7% in assay [16]; 72% in assay [17]. In addition, the growth in [18] is 56.8%.

Turning to `C=C[C@@H]1C[C@@H]2Cc3ccccc3N1O2`, the growth is 98.9% in [1]; 109% in [2]; 96.6% in assay [4]; 107% in assay [20]; 126% in assay [5]; 120% in assay [6]. Besides, the growth is 96.3% in assay [7]; 104% in assay [8]; 116% in assay [9]; 120% in [19]; 54.3% in assay [10]; 125% in [11]. Besides, the growth is 106% in assay [12]; 119% in assay [13]; 116% in assay [14]; 99.8% in [15]; 103% in assay [16]; 97.7% in [17]. For the same compound, in assay [18], the growth is 102%.

Consider `Brc1ccc(-c2[nH]ncc2-c2c[nH]c3ccccc23)cc1`, for which the growth in [1] was 92.5%; in assay [2] it was 92.8%; in assay [4], 111%; in assay [20], 98.1%; in assay [5], 63.2%; in assay [6] it was 107%. Besides, the growth in [7] was 93.6%; in assay [8], 102%; in assay [9], 109%; in assay [19], 108%; in [10], 88.4%; in assay [11] it was 90.6%. Also, the growth was 67.7% in assay [12]; 103% in [13]; 89% in assay [14]; 96.2% in assay [15]; 93.3% in assay [16]; 91.6% in [17]. Besides, the growth in [18] was 89.7%.
